From PubChem BioAssay
Activity calls are given as the source filed them.

Legend:
[1] = system: Plasmodium falciparum Sir2 (PF13_0152, Sir2A); experiment: Plasmodium falciparum Sir2A binding compounds – biochemical, small-molecule microarray, 635 nm fluorescence, primary screen (AID 1098); settings: fluorescence 635 nm, higher = more signal;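 further: score merges spot fluorescence intensity with its signal-to-noise ratio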
[2] = probe aDKK1 binding to arrayed compounds – biochemical, biotinylated probe, 635/667 nm fluorescence, primary screen (AID 1099); settings: small-molecule microarray, higher = more signal;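 further: score merges 667nm spot fluorescence with signal to noise across triplicate slides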
[3] = probe aCHRDL2 binding to arrayed compounds – biochemical, biotinylated probe, 635/667 nm fluorescence, primary screen (AID 1100); settings: small-molecule microarray, higher = more signal
[4] = change in splice reporter luminescence, either direction, cell-based, HEK293, spliceosome inhibition project, primary screen (AID 1101); settings: HEK293 splicing luciferase reporter, 24 h, higher = more signal, called active from +8 up or from −8 down;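 further: HEK293 cells carrying a splicing-competent luciferase reporter gene; test concentration not given here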
[5] = molecular target: Fibroblast growth factor 10 (Homo sapiens) (UniProt O15520); experiment: compounds binding fibroblast growth factor 10 – biochemical, small-molecule microarray, 635 nm fluorescence, primary screen (AID 1102); settings: FGF10 binding, fluorescence 635 nm, higher = more signal
Sequence of Fibroblast growth factor 10 (Homo sapiens) (O15520 whole entry, looked up): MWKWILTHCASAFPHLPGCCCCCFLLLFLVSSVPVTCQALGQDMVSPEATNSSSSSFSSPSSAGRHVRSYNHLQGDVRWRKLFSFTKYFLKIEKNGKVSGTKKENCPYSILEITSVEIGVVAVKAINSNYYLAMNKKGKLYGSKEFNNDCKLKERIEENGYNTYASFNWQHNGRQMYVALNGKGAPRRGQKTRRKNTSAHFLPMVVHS

[6] = system: glycogen synthase kinase-3 (GSK3A per assay name; protocol says GSK3B); experiment: compounds binding glycogen synthase kinase-3 – biochemical, small-molecule microarray, 635 nm fluorescence, GSK3A, primary screen (AID 1103); settings: fluorescence 635 nm, higher = more signal; further: the record names both GSK3A and GSK3B
[7] = molecular target: Epidermal growth factor receptor (Homo sapiens) (UniProt P00533); experiment: compounds binding epidermal growth factor receptor – biochemical, small-molecule microarray, 635 nm fluorescence, primary screen (AID 1104); settings: EGFR binding, higher = more signal;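 further: score merges 667 nm emission intensity with spot signal to noise over triplicate slides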
Sequence of Epidermal growth factor receptor (Homo sapiens) (P00533 whole entry, looked up): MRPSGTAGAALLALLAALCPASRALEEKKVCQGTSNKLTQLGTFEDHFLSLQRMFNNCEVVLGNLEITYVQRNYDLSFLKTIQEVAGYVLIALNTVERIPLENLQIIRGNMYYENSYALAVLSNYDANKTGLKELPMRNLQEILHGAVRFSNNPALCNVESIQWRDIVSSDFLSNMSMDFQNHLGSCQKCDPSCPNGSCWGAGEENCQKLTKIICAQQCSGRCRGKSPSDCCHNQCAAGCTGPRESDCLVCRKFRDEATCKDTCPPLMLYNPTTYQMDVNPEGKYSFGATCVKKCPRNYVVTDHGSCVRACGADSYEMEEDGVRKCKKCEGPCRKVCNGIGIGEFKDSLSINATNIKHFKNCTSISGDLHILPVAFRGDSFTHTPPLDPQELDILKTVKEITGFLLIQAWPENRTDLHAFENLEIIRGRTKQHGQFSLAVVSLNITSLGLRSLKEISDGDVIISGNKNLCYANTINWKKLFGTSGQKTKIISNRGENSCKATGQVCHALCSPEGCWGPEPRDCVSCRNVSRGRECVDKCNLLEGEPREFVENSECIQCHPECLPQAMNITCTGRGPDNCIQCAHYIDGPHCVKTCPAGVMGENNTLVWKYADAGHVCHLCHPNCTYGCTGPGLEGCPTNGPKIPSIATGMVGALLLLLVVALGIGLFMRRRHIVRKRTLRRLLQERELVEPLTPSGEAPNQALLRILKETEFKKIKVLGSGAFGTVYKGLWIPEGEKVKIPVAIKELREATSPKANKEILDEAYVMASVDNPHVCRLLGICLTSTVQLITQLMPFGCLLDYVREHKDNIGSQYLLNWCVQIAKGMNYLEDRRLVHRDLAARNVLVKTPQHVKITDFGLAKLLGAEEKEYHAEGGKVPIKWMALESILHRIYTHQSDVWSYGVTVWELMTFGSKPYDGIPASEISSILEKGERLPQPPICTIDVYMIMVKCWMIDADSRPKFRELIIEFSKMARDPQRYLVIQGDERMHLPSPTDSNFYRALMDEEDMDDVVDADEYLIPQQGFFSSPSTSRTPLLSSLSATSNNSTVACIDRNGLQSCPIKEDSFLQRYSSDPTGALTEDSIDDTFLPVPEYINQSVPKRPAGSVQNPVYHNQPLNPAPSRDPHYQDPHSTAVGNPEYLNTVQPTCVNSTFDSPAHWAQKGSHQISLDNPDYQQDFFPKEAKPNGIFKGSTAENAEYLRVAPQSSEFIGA

[8] = molecular target: Follistatin-related protein 3 (Homo sapiens) (UniProt O95633); experiment: compounds binding follistatin-related protein 3 – biochemical, small-molecule microarray, 635 nm fluorescence, primary screen (AID 1105); settings: FSTL3 binding, higher = more signal;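 further: score merges emission near 667 nm and signal to noise per printed spot across three slides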
Sequence of Follistatin-related protein 3 (Homo sapiens) (O95633 whole entry, looked up): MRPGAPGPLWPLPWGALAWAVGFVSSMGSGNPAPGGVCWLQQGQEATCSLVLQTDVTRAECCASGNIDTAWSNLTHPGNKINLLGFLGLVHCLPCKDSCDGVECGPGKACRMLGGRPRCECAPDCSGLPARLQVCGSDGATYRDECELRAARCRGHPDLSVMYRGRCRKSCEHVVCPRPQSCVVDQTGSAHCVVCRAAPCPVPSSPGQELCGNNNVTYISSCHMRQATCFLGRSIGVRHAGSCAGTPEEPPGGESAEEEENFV

[9] = molecular target: Dickkopf-related protein 1 (Homo sapiens) (UniProt O94907); experiment: small molecules binding DKK1 protein – biochemical, small-molecule microarray, 635 nm fluorescence scan, primary screen (AID 1106); settings: higher = more signal;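 further: score merges emission near 667 nm with signal to noise over three replicate slides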
Sequence of Dickkopf-related protein 1 (Homo sapiens) (O94907 whole entry, looked up): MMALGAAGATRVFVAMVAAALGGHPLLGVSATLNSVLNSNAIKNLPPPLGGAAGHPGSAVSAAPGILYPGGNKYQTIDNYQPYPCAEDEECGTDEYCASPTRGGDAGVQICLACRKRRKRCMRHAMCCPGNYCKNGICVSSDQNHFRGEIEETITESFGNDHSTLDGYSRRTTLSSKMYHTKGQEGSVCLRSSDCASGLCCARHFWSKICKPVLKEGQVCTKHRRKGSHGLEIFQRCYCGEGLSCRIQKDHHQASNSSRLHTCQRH

[10] = system: Inhibin beta A chain (activin A); experiment: small molecules binding activin A – biochemical, small-molecule microarray, 635 nm fluorescence scan, primary screen (AID 1107); settings: INHBA, higher = more signal;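 further: mouse activin A protein probed at 4.33 µg/mL on printed slides; score merges bound-protein fluorescence near 667 nm with spot signal-to-noise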
[11] = system: Human papillomavirus type 1a protein E7 (residues 44-93); experiment: small molecules binding HPV E7 44-93 – biochemical, small-molecule microarray, residues 44-93, 635 nm fluorescence, primary screen (AID 1108); settings: fluorescence 635 nm, higher = more signal;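 further: E7 fragment applied at 1 µg/mL in TBST for 1 h at 4 C; score combines spot fluorescence with its signal to noise ratio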
[12] = hepatitis C replication reporter changes, two-sided – Huh7 cells, luciferase reporter, HCV replication inhibitor project, primary screen (AID 1109); settings: Huh7 HCV replicon luciferase reporter, 48 h; higher = more signal;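 further: huh7 hepatoma cells harbouring a luciferase neomycin HCV replicon reporter; luciferase luminescence as measure of HCV replicon replication; test concentration not given here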
[13] = molecular target: Left-right determination factor 2 (Homo sapiens) (UniProt O00292); experiment: small molecules binding LEFTY2 protein – biochemical, small-molecule microarray, 635 nm fluorescence scan, primary screen (AID 1110); settings: higher = more signal
Sequence of Left-right determination factor 2 (Homo sapiens) (O00292 whole entry, looked up): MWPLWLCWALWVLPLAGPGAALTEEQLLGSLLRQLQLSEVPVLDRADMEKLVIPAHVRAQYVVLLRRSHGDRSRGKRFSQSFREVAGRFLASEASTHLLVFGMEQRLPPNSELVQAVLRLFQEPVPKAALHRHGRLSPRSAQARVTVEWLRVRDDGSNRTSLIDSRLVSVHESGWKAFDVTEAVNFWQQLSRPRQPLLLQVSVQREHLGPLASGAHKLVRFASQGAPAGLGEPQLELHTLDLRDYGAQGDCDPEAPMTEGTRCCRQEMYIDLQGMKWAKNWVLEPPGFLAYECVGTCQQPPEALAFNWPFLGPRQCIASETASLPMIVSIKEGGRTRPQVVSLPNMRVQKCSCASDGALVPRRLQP

[14] = molecular target: Calmodulin-1 (Homo sapiens) (UniProt P0DP23); experiment: small molecules binding calmodulin-1 with EGTA – biochemical, small-molecule microarray, Cy5-labelled CALM1, profiling panel (AID 1111); settings: Cy5-CALM1 binding fluorescence, higher = more signal;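 further: labelled calmodulin applied in Tris saline Tween buffer holding calcium plus EGTA and DTT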
[15] = molecular target: Calmodulin-1 (Homo sapiens) (UniProt P0DP23); experiment: small molecules binding Ca-loaded calmodulin-1 – biochemical, small-molecule microarray, Cy5-labelled CALM1, plus calcium, artefact control for SMM control-protein annotation, profiling panel (AID 1112); settings: Cy5-CALM1 binding fluorescence, higher = more signal;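 further: score merges spot fluorescence with signal to noise from triplicate slides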
[16] = probe aWnt5a binding to arrayed compounds – biochemical, biotinylated probe, 635/667 nm fluorescence, primary screen (AID 1113); settings: small-molecule microarray, higher = more signal;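 further: score merges 667 nm fluorescence intensity with signal-to-noise per printed feature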
[17] = probe aShh binding to arrayed compounds – biochemical, biotinylated probe, 635/667 nm fluorescence, primary screen (AID 1114); settings: small-molecule microarray, higher = more signal;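 further: probe is biotin-labelled aShh protein from a stem cell growth factor screen; measures binding of labelled protein to compounds printed on the slide; score merges feature fluorescence at 667 nm with signal-to-noise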
[18] = probe aNog binding to arrayed compounds – biochemical, biotinylated probe, 635/667 nm fluorescence, primary screen (AID 1115); settings: small-molecule microarray, higher = more signal;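 further: probe is biotinylated aNog protein used at 0.15 µg/mL for 1 h at 4 C; z-score combines 667 nm fluorescence of each spot with its signal to noise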
[19] = molecular target: Torsin-1A-interacting protein 1 (Homo sapiens) (UniProt Q5JTV8); experiment: compound microarray binding of lysate hLAP1 – cell lysate, small-molecule microarray, COS7 lysate, 635/667 nm fluorescence, primary screen (AID 1116); settings: 635 nm fluorescence, higher = more signal
Sequence of Torsin-1A-interacting protein 1 (Homo sapiens) (Q5JTV8 whole entry, looked up): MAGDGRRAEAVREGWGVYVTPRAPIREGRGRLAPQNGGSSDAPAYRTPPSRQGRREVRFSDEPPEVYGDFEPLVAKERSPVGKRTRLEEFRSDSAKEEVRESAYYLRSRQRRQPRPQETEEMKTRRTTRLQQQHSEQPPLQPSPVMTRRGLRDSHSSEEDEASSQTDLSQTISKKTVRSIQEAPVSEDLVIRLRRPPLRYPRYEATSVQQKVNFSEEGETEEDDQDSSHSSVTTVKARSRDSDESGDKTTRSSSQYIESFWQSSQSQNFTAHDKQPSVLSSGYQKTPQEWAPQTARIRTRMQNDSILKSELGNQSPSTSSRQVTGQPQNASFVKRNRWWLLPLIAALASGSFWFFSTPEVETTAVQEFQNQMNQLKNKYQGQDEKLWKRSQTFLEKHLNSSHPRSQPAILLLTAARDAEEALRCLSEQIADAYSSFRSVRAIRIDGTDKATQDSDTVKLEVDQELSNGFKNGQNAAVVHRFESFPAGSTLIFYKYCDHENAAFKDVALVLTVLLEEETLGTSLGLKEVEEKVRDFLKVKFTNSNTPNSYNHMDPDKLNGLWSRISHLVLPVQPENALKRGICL

[20] = molecular target: Alpha-bungarotoxin (Bungarus multicinctus) (UniProt P60615); experiment: compounds binding labelled alpha-BTX control protein – biochemical, small-molecule microarray, Alexa647 label, 635/667 nm fluorescence, artefact control for SMM control protein annotation, profiling panel (AID 1117); settings: alpha-BTX-A647 binding fluorescence, higher = more signal
Sequence of Alpha-bungarotoxin (Bungarus multicinctus) (P60615 whole entry, looked up): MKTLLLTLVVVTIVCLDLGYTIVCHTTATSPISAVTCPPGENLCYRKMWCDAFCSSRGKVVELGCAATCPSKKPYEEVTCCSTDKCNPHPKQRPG

Row | Compound | composite z-score [1] | composite z-score [2] | composite z-score [3] | z-score [4] | composite z-score [5] | composite z-score [6] | composite z-score [7] | composite z-score [8] | composite z-score [9] | composite z-score [10] | composite z-score [11] | z-score [12] | composite z-score [13] | composite z-score [14] | composite z-score [15] | composite z-score [16] | composite z-score [17] | composite z-score [18] | composite z-score [19] | composite z-score [20]
1 | Cc1ccc(N2C(=O)c3ccccc3[C@](C)(C(=O)NCc3ccccc3)[C@@H]2c2ccc(CO)cc2)nc1 | 1.39 | 0.499 | 0.615 | -0.0691 (inactive) | 0.0497 | -0.341 | -0.219 | -0.192 | 0.381 | 1.21 | -0.192 | 0.478 | -0.0146 | -0.416 | -0.497 | 0.0079 | -0.0837 | -0.108 | 0.263 | -0.3
2 | COC(=O)[C@@]1(Cc2ccccc2)[C@H]2c3cc(C(=O)N4CCCC4)n(CCSCCO)c3C[C@H]2CN1C(=O)c1ccccc1 | 0.809 | 1.25 | 1.2 | -0.393 (inactive) | 0.283 | 0.954 | -0.0631 | 0.414 | -0.78 | 0.964 | 1.45 | -1.12 | -0.491 | 2.26 | 1.29 | 0.145 | 0.417 | 2.24 | 2.04 | 0.606
3 | CCCC=C(CCC)[C@@H](NS(=O)(=O)c1cccc2cccnc12)c1ccc(-c2ccccc2)cc1 | 0.757 | 0.939 | 0.75 | -0.301 (inactive) | 1 | 1.32 | 0.355 | 0.909 | -0.345 | -0.278 | 1.39 | -0.0261 | 0.601 | 1.62 | 0.841 | 0.183 | 0.432 | -0.779 | 0.765 | 1.08
4 | COC(=O)c1c2oc(c1C(=O)OC)C(=O)N1CCC[C@H]1Cn1nncc1CN(Cc1ccccc1)C(=O)N[C@H](CO)CC2 | 0.614 | -0.304 | -0.0048 | 0.733 (inactive) | 0.627 | -0.103 | 0.327 | -0.0361 | -0.113 | 0.309 | 0.289 | 0.253 | 0.239 | 0.724 | 0.169 | -0.0738 | -0.221 | -0.296 | -0.285 | -0.524
5 | O=C1O[C@H](c2ccccc2)[C@H](c2ccccc2)N2[C@H]1[C@@H](C(=O)N1CCCCCCC1)[C@]1(C(=O)Nc3ccc(C#CC4(O)CCCCCC4)cc31)[C@H]2c1ccc(O)cc1 | 1.5 | 2.93 | 1.59 | 0.69 (inactive) | 1.19 | 1.34 | 1.72 | 1.58 | 1.75 | 1.79 | 1.4 | -1.36 | 1.33 | 2.42 | 1.19 | 1.2 | 2.97 | 3.1 | 4.57 | 2.28
6 | COc1ccc(C#Cc2ccc3c(c2)[C@]2(C(=O)N3)[C@H](C(=O)Nc3nc4ccccc4s3)[C@H]3C(=O)O[C@H](c4ccccc4)[C@H](c4ccccc4)N3[C@@H]2c2ccccc2OCCO)cc1 | 0.465 | 0.243 | -0.125 | 0.17 (inactive) | 0.463 | 0.933 | 0.19 | 0.821 | 0.47 | 0.648 | 1.18 | -1.67 | 0.282 | 1.55 | 0.436 | -0.0685 | -0.282 | -0.273 | 0.471 | 1.02
7 | C[C@]1(C(=O)O)c2ccccc2C(=O)N(Cc2ccc(OC(F)(F)F)cc2)[C@H]1c1ccc(CO)cc1 | 0.0634 | 0.702 | 1.01 | 0.524 (inactive) | 0.0104 | -0.502 | -0.409 | -0.0953 | -0.656 | 0.496 | -0.829 | -0.102 | -0.618 | 1.03 | 0.714 | -0.129 | 0.147 | 0.265 | 0.703 | 1.56
8 | [N-]=[N+]=NCc1ccccc1C[C@@]1(C(=O)N2CCCCC2)N=C(c2ccc(OCCCO)cc2)O[C@@H]1c1ccccc1CN=[N+]=[N-] | 0.649 | 0.453 | 1.07 | -0.4 (inactive) | 0.375 | 0.962 | -0.0197 | -0.0105 | 0.287 | 0.964 | 0.905 | -2.73 | -0.133 | 2.02 | 1.37 | -0.101 | -0.0626 | 1.31 | 1.01 | 1.5
9 | C=C(CCCC)C(=O)CC[C@H](OC(C)=O)c1ccc(OCCO)cc1 | 0.56 | -0.262 | 0.0984 | -0.942 (inactive) | -0.509 | -1.24 | -0.448 | -0.746 | -0.8 | -0.146 | -0.319 | -2.73 | -0.0558 | -0.0294 | -0.92 | -0.102 | -0.262 | 0.0989 | -0.346 | 0.657
10 | COCCOC(=O)N1C(=O)[C@@]2(c3cc(C#Cc4ccc(OC)cc4)ccc31)[C@H](c1ccc(OCCO)cc1)N1[C@H](c3ccccc3)[C@H](c3ccccc3)OC(=O)[C@H]1[C@@H]2C(=O)Nc1nc2ccccc2s1 | 0.181 | 0.636 | 0.533 | -0.697 (inactive) | 1.06 | 0.506 | 0.397 | 0.805 | 0.154 | 0.598 | 1.34 | -1.54 | 0.225 | 1.91 | 0.487 | 0.0017 | 1.52 | 0.0044 | 0.699 | 0.885
